In one experiment the target is T1, ELK1 (Homo sapiens, UniProt P19419 1-428).
T1 sequence: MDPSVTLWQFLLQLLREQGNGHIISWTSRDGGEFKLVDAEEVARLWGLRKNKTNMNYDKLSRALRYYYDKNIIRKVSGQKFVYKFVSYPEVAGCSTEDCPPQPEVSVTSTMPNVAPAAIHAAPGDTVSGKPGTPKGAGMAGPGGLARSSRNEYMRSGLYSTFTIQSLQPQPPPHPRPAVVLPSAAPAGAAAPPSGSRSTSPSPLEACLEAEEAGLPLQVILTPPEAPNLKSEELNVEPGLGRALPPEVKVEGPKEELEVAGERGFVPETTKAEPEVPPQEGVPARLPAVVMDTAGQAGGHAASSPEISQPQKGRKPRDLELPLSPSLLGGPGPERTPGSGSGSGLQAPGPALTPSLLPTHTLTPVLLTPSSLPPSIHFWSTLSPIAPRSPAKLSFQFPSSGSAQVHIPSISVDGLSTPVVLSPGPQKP
The experiment can be described thus: DAPPL (digital affinity profiling via proximity ligation, sequencing); 10 mM Tris-HCl pH 7.5, 50 mM NaCl, 1 mM DTT, 4% glycerol, room temperature, 30 min; GST-TFs on glutathione beads, 16-mer random dsDNA library, 0.1% formaldehyde crosslink after washing; high values mean tight binding. The conditions noted are these: protein: recombinant; tags: N-terminal GST; dsDNA, one strand shown. The essentials: (§1)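 In yeast, human transcription factors were expressed with a GST fusion, then pulled down on glutathione beads and given DNA barcodes. Pooled with a tag-only sample, they were exposed to 200 nmole of a 16-mer random double-stranded DNA library (Tris/NaCl/DTT/glycerol buffer, room temperature, 30 min), washed, crosslinked with 0.1% formaldehyde, proximity-ligated using BsaI/T4 ligase for 1 h at 37 °C, PCR-amplified and read on an Illumina NextSeq500. Each hexamer's frequency of reads for a factor, divided by the matching frequency for the tag-only sample, gives the binding signal.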
Sequence of SPIB (Q01892 whole entry): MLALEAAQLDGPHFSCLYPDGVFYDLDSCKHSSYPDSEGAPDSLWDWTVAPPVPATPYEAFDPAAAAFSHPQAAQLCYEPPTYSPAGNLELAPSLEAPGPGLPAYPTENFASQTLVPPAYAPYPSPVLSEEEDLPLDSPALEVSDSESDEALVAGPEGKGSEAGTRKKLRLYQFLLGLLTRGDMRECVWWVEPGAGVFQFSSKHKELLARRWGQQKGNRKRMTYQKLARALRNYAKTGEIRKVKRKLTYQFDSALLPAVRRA
Sequence of ELF1 (P32519 whole entry): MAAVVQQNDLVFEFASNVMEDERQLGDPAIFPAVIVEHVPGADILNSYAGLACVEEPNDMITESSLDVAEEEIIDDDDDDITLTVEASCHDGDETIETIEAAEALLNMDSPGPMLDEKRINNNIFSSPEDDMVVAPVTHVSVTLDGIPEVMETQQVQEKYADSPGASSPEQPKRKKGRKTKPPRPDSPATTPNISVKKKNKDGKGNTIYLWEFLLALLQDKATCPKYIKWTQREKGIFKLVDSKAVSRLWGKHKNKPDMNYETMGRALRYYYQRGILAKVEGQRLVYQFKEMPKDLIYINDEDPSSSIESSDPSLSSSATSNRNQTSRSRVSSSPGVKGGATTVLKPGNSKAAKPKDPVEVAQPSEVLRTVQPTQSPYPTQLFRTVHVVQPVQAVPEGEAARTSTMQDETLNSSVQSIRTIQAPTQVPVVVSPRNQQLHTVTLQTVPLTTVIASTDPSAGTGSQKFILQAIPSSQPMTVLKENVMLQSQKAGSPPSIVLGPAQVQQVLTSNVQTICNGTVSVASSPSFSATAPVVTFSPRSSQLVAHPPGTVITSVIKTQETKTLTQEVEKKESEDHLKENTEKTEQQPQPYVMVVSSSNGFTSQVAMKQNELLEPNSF
Consider GATCAC, for which the binding signal is 1.01 fold enrichment (6-mer frequency, TF over GST control).
On the same count and under the same terms, the value for GGTTAC was 1.05 fold enrichment (6-mer frequency, TF over GST control).
The same measure, in the same setting: the value for GACATG was 1.01 fold enrichment (6-mer frequency, TF over GST control).

For a further experiment, the target named is T2, GABPA (Homo sapiens, UniProt Q06546 1-454).
T2 sequence: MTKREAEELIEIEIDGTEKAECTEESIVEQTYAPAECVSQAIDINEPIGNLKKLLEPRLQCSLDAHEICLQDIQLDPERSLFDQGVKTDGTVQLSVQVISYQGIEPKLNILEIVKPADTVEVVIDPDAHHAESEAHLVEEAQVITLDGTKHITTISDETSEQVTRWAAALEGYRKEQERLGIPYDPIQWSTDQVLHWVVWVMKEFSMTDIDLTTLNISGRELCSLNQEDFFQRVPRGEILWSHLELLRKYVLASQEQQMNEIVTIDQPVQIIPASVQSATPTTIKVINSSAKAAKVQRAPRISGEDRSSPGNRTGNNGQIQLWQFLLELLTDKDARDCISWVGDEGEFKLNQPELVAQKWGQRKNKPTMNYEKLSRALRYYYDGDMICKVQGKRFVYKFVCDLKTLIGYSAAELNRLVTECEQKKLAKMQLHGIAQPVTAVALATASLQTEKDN
The description is as above. As to conditions: protein: recombinant; tags: N-terminal GST; dsDNA, one strand shown. The essentials: as §1
As for CACTGA, the binding signal was 1.09 fold enrichment (6-mer frequency, TF over GST control).
The same measure, in the same setting: the result for TGGCGC reads 1.02 fold enrichment (6-mer frequency, TF over GST control); that for CAGCAC, 1.03 fold enrichment (6-mer frequency, TF over GST control); that for CCACGT, 1.09 fold enrichment (6-mer frequency, TF over GST control).
The same measure, in the same setting: the value for ACGAGC was 1.01 fold enrichment (6-mer frequency, TF over GST control); that for CGTCAT was 1.03 fold enrichment (6-mer frequency, TF over GST control).
The same measure, in the same setting: the value for ATGAGG was 1.03 fold enrichment (6-mer frequency, TF over GST control); that for ATAGTC was 1.01 fold enrichment (6-mer frequency, TF over GST control).
Consider AGTAGC, for which the binding signal was 1.03 fold enrichment (6-mer frequency, TF over GST control).

Another experiment deals with T3, ERG (Homo sapiens, UniProt P11308 1-479).
T3 sequence: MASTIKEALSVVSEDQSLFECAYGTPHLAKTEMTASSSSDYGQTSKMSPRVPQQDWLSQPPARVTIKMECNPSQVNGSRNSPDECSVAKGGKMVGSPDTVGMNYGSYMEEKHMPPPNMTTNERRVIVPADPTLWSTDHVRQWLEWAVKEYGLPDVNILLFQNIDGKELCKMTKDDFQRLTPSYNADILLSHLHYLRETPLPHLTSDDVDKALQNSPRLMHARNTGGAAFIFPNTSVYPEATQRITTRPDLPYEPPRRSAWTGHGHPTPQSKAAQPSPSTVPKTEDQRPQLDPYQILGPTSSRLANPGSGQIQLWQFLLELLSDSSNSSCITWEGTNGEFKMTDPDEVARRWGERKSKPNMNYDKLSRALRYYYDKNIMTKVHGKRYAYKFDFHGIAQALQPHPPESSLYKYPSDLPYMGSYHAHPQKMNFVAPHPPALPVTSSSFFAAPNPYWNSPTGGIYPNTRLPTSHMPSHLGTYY
The experiment is described as above. The conditions noted are these: protein: recombinant; tags: N-terminal GST; dsDNA, one strand shown. The essentials:
as §1
For AGGTCC, the binding signal is 1.02 fold enrichment (6-mer frequency, TF over GST control).
For AGGGAA, the binding signal was 1.02 fold enrichment (6-mer frequency, TF over GST control).
Same read-out and setting: the value for ACGAGC was 1.01 fold enrichment (6-mer frequency, TF over GST control); that for CGTCAT was 1.02 fold enrichment (6-mer frequency, TF over GST control); that for TGCAGG was 1.01 fold enrichment (6-mer frequency, TF over GST control).

A further experiment has as its target ELF1 (Homo sapiens, UniProt P32519 1-619). The experiment is described as above. The conditions noted are these: protein: recombinant; tags: N-terminal GST; dsDNA, one strand shown. The essentials: as §1
CGCTGT: the binding signal was 1.01 fold enrichment (6-mer frequency, TF over GST control).
Same read-out and setting: the result for GATCAC reads 1.02 fold enrichment (6-mer frequency, TF over GST control); that for CACTGA, 1.02 fold enrichment (6-mer frequency, TF over GST control); that for GGTTAC, 1.01 fold enrichment (6-mer frequency, TF over GST control).
For the sequence CAGCAC, the binding signal is 1.02 fold enrichment (6-mer frequency, TF over GST control).
Still for that read-out and setting: the result for CACGGC reads 1.04 fold enrichment (6-mer frequency, TF over GST control); that for CCACGT, 1.04 fold enrichment (6-mer frequency, TF over GST control).

Another experiment addresses T4, EHF (Homo sapiens, UniProt Q9NZC4 1-300).
T4 sequence: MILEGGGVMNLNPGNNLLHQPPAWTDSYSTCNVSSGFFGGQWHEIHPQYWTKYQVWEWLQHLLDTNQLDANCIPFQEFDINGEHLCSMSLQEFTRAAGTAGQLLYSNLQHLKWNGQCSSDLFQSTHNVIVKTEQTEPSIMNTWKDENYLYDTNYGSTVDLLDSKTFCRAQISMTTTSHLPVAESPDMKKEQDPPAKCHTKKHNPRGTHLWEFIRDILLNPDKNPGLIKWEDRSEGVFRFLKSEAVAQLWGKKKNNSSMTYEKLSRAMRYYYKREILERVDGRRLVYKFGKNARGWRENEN
The description is as above. As to conditions: protein: recombinant; tags: N-terminal GST; dsDNA, one strand shown. The gist of the method:
as §1
On to AGGTCC, for which the binding signal is 1.05 fold enrichment (6-mer frequency, TF over GST control).
Same read-out and setting: the value for AGGGAA was 1.04 fold enrichment (6-mer frequency, TF over GST control); that for CAGCAC was 1 fold enrichment (6-mer frequency, TF over GST control); that for CGCGCA was 1.07 fold enrichment (6-mer frequency, TF over GST control).
Same read-out and setting: the value for ACGAGC was 1.02 fold enrichment (6-mer frequency, TF over GST control); that for AGATAC was 1 fold enrichment (6-mer frequency, TF over GST control).
As to AGTAGC, the binding signal was 1.01 fold enrichment (6-mer frequency, TF over GST control).

In another experiment the target is SPI1 (Homo sapiens, UniProt P17947 1-270). The experiment is described as above. The conditions noted are these: protein: recombinant; tags: N-terminal GST; dsDNA, one strand shown. The gist of the method:
as §1
Take GGCGTT: the binding signal was 1.03 fold enrichment (6-mer frequency, TF over GST control).
With AGGGAA, the binding signal is 1.39 fold enrichment (6-mer frequency, TF over GST control).
For CACGGC, the binding signal is 1.01 fold enrichment (6-mer frequency, TF over GST control).
Consider ATGAGG, for which the binding signal was 1.4 fold enrichment (6-mer frequency, TF over GST control).
Same read-out and setting: the value for TGCAGG was 1.03 fold enrichment (6-mer frequency, TF over GST control).
GTGGTT: the binding signal was 1.02 fold enrichment (6-mer frequency, TF over GST control).
The same measure, in the same setting: the result for AGTAGC reads 1.22 fold enrichment (6-mer frequency, TF over GST control).

A further experiment concerns the target SPIB (Homo sapiens, UniProt Q01892 1-262). The experiment is described as above. As to conditions: protein: recombinant; tags: N-terminal GST; dsDNA, one strand shown. The gist of the method:
as §1
Turning to GGCGTT, the binding signal is 1.05 fold enrichment (6-mer frequency, TF over GST control).
On to AGGGAA, for which the binding signal is 1 fold enrichment (6-mer frequency, TF over GST control).
As to GTGATG, the binding signal was 1.04 fold enrichment (6-mer frequency, TF over GST control).
Still for that read-out and setting: the value for GTACAG was 1.01 fold enrichment (6-mer frequency, TF over GST control).
For CGCGCA, the binding signal is 1.04 fold enrichment (6-mer frequency, TF over GST control).
Take CCACGT: the binding signal was 1.03 fold enrichment (6-mer frequency, TF over GST control).
As for TGCAGG, the binding signal is 1.07 fold enrichment (6-mer frequency, TF over GST control).
With GCAGAT, the binding signal is 1.02 fold enrichment (6-mer frequency, TF over GST control).

The next experiment has as its target T5, ELK3 (Homo sapiens, UniProt P41970 1-407).
T5 sequence: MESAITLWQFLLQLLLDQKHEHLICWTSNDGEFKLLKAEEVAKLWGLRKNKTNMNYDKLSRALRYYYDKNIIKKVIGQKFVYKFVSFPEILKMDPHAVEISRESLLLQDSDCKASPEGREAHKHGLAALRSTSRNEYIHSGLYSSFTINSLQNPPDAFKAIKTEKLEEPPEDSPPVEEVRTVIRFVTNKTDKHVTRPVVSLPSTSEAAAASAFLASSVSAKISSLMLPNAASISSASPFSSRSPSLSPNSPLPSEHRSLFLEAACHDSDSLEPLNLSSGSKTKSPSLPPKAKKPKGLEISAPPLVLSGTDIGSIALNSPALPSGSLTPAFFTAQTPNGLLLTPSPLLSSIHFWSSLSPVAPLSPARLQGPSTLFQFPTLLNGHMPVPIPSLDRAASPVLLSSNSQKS
The description is as above. As to conditions: protein: recombinant; tags: N-terminal GST; dsDNA, one strand shown. The gist of the method: as §1
As to GGCGTT, the binding signal is 1.02 fold enrichment (6-mer frequency, TF over GST control).
Still for that read-out and setting: the result for GATCAC reads 1.16 fold enrichment (6-mer frequency, TF over GST control); that for CACTGA, 1.07 fold enrichment (6-mer frequency, TF over GST control).

Source of the values: article PMC7862700, “An all-to-all approach to the identification of sequence-specific readers for epigenetic DNA modifications on cytosine”.
